Assay outcomes (PubChem BioAssay)
Shown are actives, neighbours in structure and some others; about 3.2% of the full set was active somewhere.
PNC assembly inh: High Content Assay for Compounds that inhibit the Assembly of the Perinucleolar Compartment. AID 2417, 2010. PC3M PTB-GFP, PNC prevalence imaging, 16 h; stronger effect = lower value. activity change (PNC), negative = inhibition, % at 10 µM. hit rate 3.1% among 140,000;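 active means readout at or below -70, meaning at least 70% loss of cells showing the perinucleolar compartment, a nuclear body marking cancer cells; inconclusive means readout between -30 and a set limit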;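 further: plate controls were DMSO wells for no effect and camptothecin positive control wells for full effect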
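Compounds are pinned in duplicate onto adhered PC3M cells stably expressing GFP-tagged PTB and incubated 16 h at 37 C. Cells are then fixed, nuclei stained with Hoechst, and PNC-positive cells counted.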
ALOX12 inhib: qHTS Assay for Inhibitors of 12-hLO (12-human lipoxygenase) | purified 12-hLO, xylenol orange hydroperoxide absorbance | AID 1452, 2008 | hit rate 0.12% among 150,000 | Potency, µM (titrated, usually from 57.1 µM), without a hit: at the highest dose activity change, negative = inhibition, hits mostly inhibitors; further: potency means the concentration at half of the fitted maximal effect; nearly all actives have a fitted effect of over 55% in size
Target sequence (P18054 whole entry, looked up): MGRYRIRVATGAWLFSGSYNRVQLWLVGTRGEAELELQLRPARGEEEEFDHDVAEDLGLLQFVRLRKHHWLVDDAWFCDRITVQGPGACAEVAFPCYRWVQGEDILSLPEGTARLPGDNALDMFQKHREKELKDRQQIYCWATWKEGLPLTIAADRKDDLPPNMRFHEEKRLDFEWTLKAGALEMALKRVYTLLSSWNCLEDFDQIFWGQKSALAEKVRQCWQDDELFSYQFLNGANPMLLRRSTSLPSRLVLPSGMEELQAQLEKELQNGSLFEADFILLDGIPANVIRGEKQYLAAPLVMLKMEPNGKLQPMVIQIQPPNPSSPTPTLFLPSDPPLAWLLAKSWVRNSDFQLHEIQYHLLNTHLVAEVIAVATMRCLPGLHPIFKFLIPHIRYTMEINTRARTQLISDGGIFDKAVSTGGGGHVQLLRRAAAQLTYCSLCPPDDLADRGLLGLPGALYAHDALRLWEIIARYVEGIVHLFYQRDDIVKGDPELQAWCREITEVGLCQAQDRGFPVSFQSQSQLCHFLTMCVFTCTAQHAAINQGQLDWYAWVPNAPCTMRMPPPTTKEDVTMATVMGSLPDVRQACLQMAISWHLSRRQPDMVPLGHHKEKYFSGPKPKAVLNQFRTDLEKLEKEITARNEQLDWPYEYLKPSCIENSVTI
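Purified human 12hLO (150 nM), preincubated 15 min with compound, then 40 uM arachidonic acid for 30 min, room temperature, Hepes pH 7.0 with 0.01% Triton X-100. Hydroperoxide detected by ferrous iron/xylenol orange; 573/405 nm absorbance ratio gives reaction progress.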
15-hLO-2 inh: qHTS Assay for Inhibitors of 15-hLO-2 (15-human lipoxygenase 2); Potency, µM (series often up to 57.1 µM), without a hit: top-dose activity change, negative = inhibition, actives largely listed as inhibitors; AID 881, 2007; purified 15hLO-2, xylenol orange hydroperoxide absorbance; hit rate 0.56% among 110,000; Polyunsaturated fatty acid lipoxygenase ALOX15B (Homo sapiens), O15296; further: potency means the concentration at half of the fitted maximal effect; nearly all actives have a fitted effect of over 60% in size
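Screening format was qHTS against 50 nM purified 15hLO-2 in Hepes pH 7.5 with detergent. Activity follows hydroperoxide formation from 45 uM arachidonic acid, measured as 573:405 nm absorbance ratio of the ferric-xylenol orange complex.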
The depositor's hits bear a star; ? = inconclusive; . = not tested or not shown; [ ] = another dose, or the depositor's remark. Unless noted, the call rests on the fitted dose curve; in most records, active means well fitted curve in the direction sought with a large enough effect; inconclusive means small, poorly fitted or top-dose-only effect, or another doubt; inactive means no such curve, though single readings can be large; an effect the other way counts as inactive or inconclusive. Unless noted, on the % scale 0 is the no-effect control and ±100 the full control effect.

SMILES | PNC assembly inh | ALOX12 inhib | 15-hLO-2 inh
Nc1nc(N)c(N=Nc2ccc([As](=O)(O)O)cc2)c(=O)[nH]1 | . | 5%[11.4 µM] | -19%[11.4 µM]
Cc1ccc2nc(N3CCC(C(=O)N4CCC5(CC4)OCCO5)CC3)sc2c1 | 18 | -7% | -8%
C=CCN1CC[C@@]23CCCC[C@@H]2[C@@H]1Cc1ccc(O)cc13 | . | -5% | 5%
Cc1nc2ccccc2c(=O)n1-c1cccnc1 | 26 | 43% | 0%
S=C1NCCN1 | -85* | 0% | 6%
CCN(CC)c1ncnc2c1ncn2[C@@H]1O[C@@H](COP(=O)(O)OP(=O)(O)C(Br)(Br)P(=O)(O)O)[C@H](O)[C@@H]1O | . | -5% | 19%
C[C@H](CN(C)C)C(C#N)(c1ccccc1)c1ccccc1 | . | 3%[11.4 µM] | 4%[11.4 µM]
CCOc1ccc2nc(N3CCC(C(=O)N4CCC5(CC4)OCCO5)CC3)sc2c1 | -103* | 3% | 1%
COc1ccc(C(C)=O)cc1CC(C(=O)c1ccccc1)N(C)C (stereo unspecified) | -94* | 0% | .
O=C1N[C@@]2(CN3CCC2CC3)C(=O)N1CN(Cc1ccccc1)c1ccccc1 | . | 1%[11.4 µM] | -10%[11.4 µM]
O=C(O)[C@@H]1[C@H](C(=O)O)[C@]2(Cl)C(Cl)=C(Cl)[C@@]1(Cl)C2(Cl)Cl | . | -5%[11.4 µM] | ?
CC1=NN(c2ccccc2)C(=O)[C@@H]1N=Nc1ccc([As](=O)(O)O)c(O)c1 | . | -6%[11.4 µM] | -13%[11.4 µM]
ClCC[N+]12CC[N+](CCCl)(CC1)C2 (tested in a mixture with another compound) | . | 0%[11.4 µM] | 9%[11.4 µM]
Cn1cccc1/C=C1\C(=O)NC(=O)N(CCC2=CCCCC2)C1=O | ? | -8% | .
CC1(C)CCC(C)(C)c2c1ccc(O)c2Cc1c(O)ccc2c1C(C)(C)CCC2(C)C | . | -9%[11.4 µM] | -13%[11.4 µM]
Oc1ccc(/C=N/NP(=S)(c2ccccc2)c2ccccc2)cc1O | 8 | ? | ?
CNC(=O)[C@@H]1C[C@H]1[C@@H](NP(=O)(c1ccccc1)c1ccccc1)c1ccccc1 | . | -3% | 3%
CC(=O)[O-].CC(=O)[O-].O.O.[Cd+2] | . | -11% | ?
C[CH2][Hg][S]c1ccccc1C(=O)O | . | ? | 0.63µM*
c1ccc2c(c1)Nc1ccccc1S2 | -19 | 14µM* | 5µM*
O=C(O)c1cccc(Cl)c1 | . | -4% | -4%
CCN(CC)c1ccc(C=C2C(=O)N(C)C(=S)N(C)C2=O)o1 | 33 | -1% | .
N[C@@H](Cc1cc(O)c(O)cc1O)C(=O)O | . | -18% | 33%
COC(=O)C1=Nc2ccccc2/C1=C\c1c(O)n(-c2ccc(OC)cc2)c(=O)[nH]c1=O | 67 | ? | -9%
Oc1ccc2c3c1O[C@@H]1c4[nH]c5c(c4C[C@@]4(O)[C@@H](C2)N(CC2CC2)CC[C@]314)C[C@]1(O)[C@@H]2Cc3ccc(O)c4c3[C@@]1(CCN2CC1CC1)[C@H]5O4 | . | -4% | 37%
SMILES | PNC assembly inh | ALOX12 inhib | 15-hLO-2 inh
O=c1c2ccccc2ncn1-c1ccc([N+](=O)[O-])c(C(F)(F)F)c1 | -14 | 3% | .
C[C@@]12CC[C@H]3[C@@H](CC[C@H]4C[C@@H](O)CC[C@]43C)[C@H]1CC[C@@H]2C(=O)C[C@H](O)C(F)(F)F | . | 3%[11.4 µM] | -14%[11.4 µM]
N#CC(Cl)Cl | . | -4% | -2%
O=C(O)CN1CCN(CC(=O)O)CC(=O)[O][Hg][O]C(=O)C1 | . | 0.28µM* | 0.32µM*
CC(C)c1cccc(O)c(=O)c1 | . | ? | 13µM*
COc1cc2c(cc1OC)C(C(=O)NCCC(C)C)C1CCCCN1C2=O (stereo unspecified) | -119* | -2% | .
O=C1NC(=O)N(CCC2=CCCCC2)C(=O)/C1=C\c1cccs1 | -86* | -15% | .
CCNC(=O)[C@@H]1O[C@@H](n2cnc3c(N)ncnc32)[C@@H](O)[C@H]1O | . | -3% | -8%
CCCn1nc2ccccc2c1P(=O)(N1CCOCC1)N1CCOCC1 | -90* | -2% | 1%
N#CCCCC[N+]12CN3CN(CN(C3)C1)C2 | . | 3%[11.4 µM] | -5%[11.4 µM]
O=P(NS(=O)(=O)c1ccc(Cl)cc1)(Oc1ccccc1)Oc1ccccc1 | -100* | 0% | .
COc1cccc(-n2c(O)c(C=NCc3ccc4c(c3)OCO4)c(=O)[nH]c2=O)c1 | -6 | -3% | -2%
C=CCn1c(O)c(C(C)=Nc2ccc(N(CC)CC)cc2)c(=O)[nH]c1=O | -3 | -1% | -3%
O=C1CN=C(c2ccccc2)c2oc3ccc(Br)cc3c2N1 | ? | ? | -10%
Cc1ccc(NC(=[OH+])c2cc3ccccc3cc2O)c(C)c1.Cc1ccc(NC(=[OH+])c2cc3ccccc3cc2O)c(C)c1.[Ni] | . | -26%[11.4 µM] | 5%[11.4 µM]
COc1ccc(CCNCc2ccccn2)cc1OC | 24 | -5% | 9%
O=c1[nH]c(=O)n(-c2ccccc2)c(O)c1/C=C/C=Nc1ccccc1 | 6 | -8% | .
COc1cccc(OC)c1C1=NCC(=O)Nc2c1oc1ccc(Br)cc21 | -119* | -26% | .
C[C@@](Br)(C(=O)O)[C@H](Br)C(=O)O | . | 3%[11.4 µM] | -3%[11.4 µM]
CC[C@H](CO)NC(=O)[C@@H]1C=C2c3cccc4[nH]cc(c34)C[C@@H]2N(C)C1 | . | -4% | -2%
CCOP(=S)(OCC)SCC(=O)NC(C)(CC)C(=O)O (stereo unspecified) | -111* | 8% | 10%
Oc1cc2c(cc1O)[C@H]1c3ccccc3CN[C@H]1CC2 | . | -10% | 6.3µM*
NC(=O)CN1C[C@@H](O)CC1=O | . | -1% | 7%
C=CCn1c(O)c(C(C)=Nc2ccc(N(C)C)cc2)c(=O)[nH]c1=O | -91* | -7% | 13%
CCCc1nc2ccc(Br)cc2c(=O)n1-c1ccc([N+](=O)[O-])c(C(F)(F)F)c1 | -96* | 1% | .
SMILES | PNC assembly inh | ALOX12 inhib | 15-hLO-2 inh
CCOC(=O)c1c(C)n(Cc2ccccc2)c2ccc(OCC(O)Cn3nc(C)cc3C)cc12 (stereo unspecified) | -80* | -5% | .
COc1ccc2c(c1)CC1(CN2C)C(=O)NC(=O)N(CCc2ccccc2)C1=O (stereo unspecified) | -5 | -11% | -15%
CN1C(CC(=O)c2ccccc2)CCCC1CC(O)c1ccccc1 (stereo unspecified) | -110* | -1% | 34%
CC[C@@H]1CN2CCc3cc(OC)c(OC)cc3[C@H]2C[C@@H]1C[C@@H]1NCCc2cc(OC)c(OC)cc21 | . | -5% | 30%
O=c1[nH]c(=O)n(-c2ccccc2)c(O)c1/C=C1/C(c2ccccc2)=Nc2ccccc21 | -91* | -2% | .
O=C1C=Cc2ccccc2C1=O | ? | -24% | .
O=C(O)c1ccccc1-c1c2cc(Br)c(=O)cc-2oc2[c]([Hg])c(O)c(Br)cc12 | . | ? | 4µM*
COC(=O)[C@]1(C)CC[C@@]2(C)CC[C@@]3(C)C4=CCc5c(cc(O)c(O)c5C)[C@]4(C)CC[C@@]3(C)C2C1 (stereo partly specified) | . | -1% | 1%
Cc1ccc(C2(c3ccc(C)c(O)c3C)CCN(C)CC2)c(C)c1O | . | 3%[11.4 µM] | -5%[11.4 µM]
CCC(C)N1C(=O)NC(=O)C2(Cc3c(ccc4ccccc34)N(C)C2)C1=O (stereo unspecified) | 20 | -18% | 5µM*
CCCCn1c(O)c(C(CC)=NC(C)c2ccccc2)c(=O)[nH]c1=O (stereo unspecified) | 16 | -6% | -14%
